Source: PubChem BioAssay (National Center for Advancing Translational Sciences (NCATS))
Pf growth 48h: inhibits P. falciparum growth in the first generation, 48 h; hit rate 5.9% among 310,000; Potency, µM (top dose mostly 28.7 µM), for inactives: top-dose activity change, negative = inhibition, hits mostly inhibitors; P. falciparum luciferase growth in erythrocytes, 48 h
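Erythrocytes infected with P. falciparum carrying an integrated firefly luciferase reporter (2% hematocrit, 0.1% parasitemia final) were exposed to compounds in RPMI 1640 with 0.5% Albumax at 37 C, 5% CO2. Growth inhibition was scored as reduced luminescence.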
HCV inh: inhibitors of hepatitis C virus infection | Huh7.5.1 HCVcc-Cre infection, luciferase reporter, 44 h | Potency, µM (top dose mostly 41.8 µM), inactives show top-dose activity change, negative = inhibition, usual class: inhibitors | hit rate 3.4% among 340,000 | AID 651820
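A cell-based infection assay in which seeded cells (1,000 per well) receive test compound after 4 h, are inoculated with HCVcc-Cre at approximately 0.5 moi, and are incubated 44 h before luminescence detection.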
AMA1-RON2 inh: AMA1-RON2 (P. falciparum) interaction inhibition; Potency, µM (top dose mostly 58.2 µM), without a hit: top-dose activity change, negative = inhibition, actives largely listed as inhibitors; AID 720542; hit rate 0.2% among 360,000; AlphaScreen AMA1-biotinylated RON2 peptide binding;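 also: 0% = vehicle wells and -100% = peptide control; nearly all actives have a fitted effect of over 45% in size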
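AMA1 (3D7) with his tag at 25 nM final met compounds first, then biotinylated RON2 peptide at 25 nM; detection used donor plus acceptor beads, 10 µg/mL apiece, read by AlphaScreen after 30 min at room temperature.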
Pf growth 96h: inhibits malaria parasite growth, 96 h | P. falciparum luciferase reporter growth, 96 h | Potency, µM (doses to about 28.7 µM), for inactives: at the highest dose activity change, negative = inhibition, actives largely listed as inhibitors | hit rate 6.9% among 320,000 | AID 504834
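Two parasite generations (96 h, 37 C, 5% CO2) of compound exposure in infected erythrocytes (0.05% parasitemia, 2% hematocrit). Luciferase-reporter P. falciparum; decreased luminescence indicates inhibited growth, aimed at apicoplast-acting delayed death.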
Active calls of the source: *; ? = inconclusive; / = no result given; ! = a repeat was not active; [ ] = dose if it differs, or a comment. An excerpt weighted towards active compounds, which were near 11% of everything screened. Calls follow the shape of the dose curve; as a rule, active = well fitted curve in the direction sought with a large enough effect; inconclusive = small, poorly fitted or top-dose-only effect, or another doubt; inactive = no such curve, though single readings can be large; an effect the other way counts as inactive or inconclusive. Unless noted, % is scaled to controls: 0 for no effect and ±100 for the full control effect; potency is read from the fitted curve at half-maximal effect.

SMILES	Pf growth 48h	HCV inh	AMA1-RON2 inh	Pf growth 96h
COc1ccc(C(=O)/C=C/c2ccc(N(C)C)cc2)c(OC)c1	?	?	-4.2%	2.08µM*
COc1ccc(C2C(C(C)=O)=C(O)C(=O)N2c2ccc(Br)cn2)cc1 (centres undefined)	?	21.2%	-2.8%	4.15µM*
Cc1ccc(Nc2nnns2)cc1C	3.9%	-0.4%	-8.6%	?
CS(=O)(=O)Cc1ccc(C(=O)N(CCc2ccccc2)Cc2ccccc2)cc1	-9.9%	-0.3%	-9.2%	-13.2%
Cc1ccc(S(=O)(=O)N2CCN(c3nc(C)nc4sc(C)c(C)c34)CC2)cc1	23.5%	6.4%	/	-13.0%
C=CCN1CCc2nc(N)sc2CC1	-13.4%	-17.8%[8.37 µM]	6.7%	6.75µM*!
COc1ccc(C2CC(c3ccccc3OC(=O)/C=C/c3ccccc3)=NN2C(C)=O)cc1 (centres undefined)	2.3%	?	-8.6%	10.3%
CC(C)(C)c1ccc(-c2nnc(SCC(=O)NC3CC3)o2)cc1	2.08µM*	-7.0%	7.0%	1.31µM*
CCOC(=O)c1cccc(NC(=O)CC2Oc3ccccc3NC2=O)c1 (centres undefined)	-7.8%	2.2%	8.6%	6.2%
COc1cc(/C=C2/C(=O)NN(c3ccc(C)c(Cl)c3)C2=O)cc([N+](=O)[O-])c1O	28.0%	13.8%	-0.4%	-2.9%
CCCCc1nnc(NC(=O)Cc2ccc(OC)c(S(=O)(=O)N3CCOCC3)c2)s1	10.4µM*	3.0%	26.0%	?
Cc1ccc(NC2=NC3(CCCC3)N=C(N)N2)c(C)c1	?	7.2%	-7.0%	204.4%
CC(NC(=O)Nc1nnc(C(F)(F)F)s1)N1C(=O)C2C3C=CC(C3)C2C1=O (centres undefined)	10.4%	-16.0%	-12.9%	0.0%
C#CCOCCOCCOCCNc1nc(N2CCN(C(=O)CCCCCCCCCCNC(=O)[C@@H](CCSC)n3cc(CCO)nn3)CC2)nc(N2CCN(C(=O)CCCCCCCCCCNC(=O)[C@H]([C@@H](C)CC)n3cc(CCCCN=C(N)N)nn3)CC2)n1	1.65µM*	?	?	0.415µM*
COc1ccc(C(=O)CSc2nc3[nH]ncc3c(=O)[nH]2)cc1	25.8%	17.4%	12.6%	10.6%
COc1ccc(Cc2nnc(N/N=C/c3ccc(O)cc3)[nH]c2=O)cc1OC	9.28µM*	0.891µM*	?	13.1µM*
O=[N+]([O-])c1ccc(N2CCN(c3ccccn3)CC2)c(Cl)c1	?	-27.4%	?	?
Cc1c(C(=O)N2CCOCC2)oc2ccc(Br)cc12	-6.9%	-17.9%	-2.6%	13.9%
O=C(NCc1ccccc1)N(Cc1cc2cc3c(cc2[nH]c1=O)OCCO3)CC1CCCO1 (centres undefined)	/	9.6%	-3.8%	8.28µM*
CCC(C(=O)NC1CCCCC1)n1c(SCc2ccccc2F)nc2ccncc21 (centres undefined)	-9.5%	-16.1%	-4.1%	8.28µM*
CCOC(=O)[C@@H]1[C@H]2COc3ccccc3[C@@H]2N2C(=O)N(c3ccc(C(F)(F)F)cc3)C(=O)[C@]12C	/	-7.3%	-5.0%	/
CCCCc1nnc(SCC(=O)Nc2nccs2)n1C	22.8%	4.3%	-9.1%	10.4µM*
COc1ccc(C2CC(c3ccc(OC)cc3OC(C)=O)=NN2C(=O)c2ccccc2)cc1 (centres undefined)	0.2%[0.00184 µM]	-49.1%	-9.7%	?
CC(/C=C/c1ccccc1)=N\NC(=S)NC(C)C	-22.5%	?	44.2%	4.65µM*
c1ccc(Cn2nnc3c(N4CCc5ccccc5C4)ncnc32)cc1	?	-24.2%	-19.9%	46.8%
SMILES	Pf growth 48h	HCV inh	AMA1-RON2 inh	Pf growth 96h
Cc1nn(-c2ccccc2)c(N2CCCC2)c1/C=N/NC(=O)c1cc(-c2ccccn2)nc2ccccc12	?	3.98µM*	-1.2%	?
CC(=O)N(CC(=O)Nc1sc(C)c(C)c1C(N)=O)Cc1ccccc1	6.9%	4.6%	48.8%	46.8%
CC1CN(c2c(F)c(N)c3c(=O)c(C(=O)O)cn(C4CC4)c3c2F)CC(C)N1 (centres undefined)	7.57µM*	/	/	4.78µM*
CN1CCc2cccc3c2[C@H]1Cc1ccc(O)c(O)c1-3	2.94µM*	?	10µM*	2.33µM*!
CCOC(=O)c1c(C)[nH]c(C)c1S(=O)(=O)N1CCOCC1	28.0%	2.7%	-0.1%	6.57µM*
CC(C)Nc1nc(-c2ccccc2)nnc1-c1ccccc1	?	-19.3%	-1.9%	?
C(#Cc1ccccc1)C[N+]1(CC#Cc2cccc3ccccc23)CCCC1	2.62µM*	?	-1.0%	?
FC(F)(F)c1cccc(Nc2nc(N3CCOCC3)nc(N3CCOCC3)n2)c1	?	?	6.0%	?
CC(C)(C)OC(=O)N1CCN(C(=O)c2[nH]cnc2C(=O)Nc2nccs2)CC1	20.5%	17.6%	148.9%	-3.5%
COc1cccc(C2=NOC(C(=O)NCCN3CCOCC3)C2)c1 (centres undefined)	?	19.6%	4.4%	8.28µM*
N=c1n(Cc2ccccc2)c2ccccc2n1CC(O)c1ccco1 (centres undefined)	/	-6.3%	1.4%	?
CCN1C/C(=C\c2cccc([N+](=O)[O-])c2)C(=O)/C(=C/c2cccc([N+](=O)[O-])c2)C1	2.94µM*	2.51µM*	-12.3%	42.2%
CCCCNC(=O)N(O)C1N(/N=C/c2ccco2)C(=S)SC1(C)C (centres undefined)	?	-19.8%	-0.5%	?
CCOCCCNC(=O)c1ccc2c(=O)n(Cc3ccc(OC)cc3)c(=O)[nH]c2c1	5.86µM*	-8.4%	3.2%	56.2%
Cc1cc(N2CCN(C3CCCCC3)CC2)nc2cccc(O)c12	2.94µM*	?	-3.7%	?
O=C(NC(=S)N1CCN(c2ccc(C(F)(F)F)cc2[N+](=O)[O-])CC1)c1cccs1	-5.5%	6.7%	-4.9%	4.15µM*
Cc1nc(-c2ccccn2)nc(N2CCOCC2)c1Cl	?	-3.4%	81.2%	2.33µM*
O=C(Nc1cccc(-c2csc(Nc3cccc(C(F)(F)F)c3)n2)c1)c1cc([N+](=O)[O-])cc(C(F)(F)F)c1	?	?	-27.2%	?
CC1Cc2cc(S(=O)(=O)N3CCN(c4ccc(Cl)cc4)CC3)ccc2N1C(=O)C1CC1 (centres undefined)	?	6.31µM*	-3.7%	14.7µM*
Cc1nn(Cc2ccc(C(=O)Nc3ccccc3C(F)(F)F)o2)c(C)c1Br	?	?	-6.8%	40.2%
CCCC(=O)NC(c1ccco1)c1cc(Cl)c2cccnc2c1O (centres undefined)	11.7µM*	11.2µM*	-42.7%	/
NC(=S)N/N=C/c1ncc(C(F)(F)F)cc1Cl	1.47µM*	5.62µM*	67.1%	3.29µM*
CCCCn1c(=O)[nH]c(=O)c2c1nc(-c1ccc(OC)c(Br)c1)n2CC(C)C	?	10µM*	-16.6%	2.08µM*
CCOc1ccc(CNC(=O)CCS(=O)(=O)c2ccc3c(c2)oc(=O)n3C)cc1	12.5%	13.3%	5.2%	?
